According to PubChem BioAssay (NCI):
The panel holds about 79,000 compounds, 15% with a hit somewhere; the sample as a whole holds those more often. The source made the active and inactive calls. Cut-off read from the data, not from the text of the source: active = growth inhibition above about 70%; inactive = the rest.

Test: NCI Yeast Anticancer Drug Screen. Data for the cln2 rad14 strain (AID 165);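 note: 0% = growth equal to vehicle treated cultures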
Conditions: S. cerevisiae cln2 rad14 strain, at 50.0 µM, active compounds read high
Summary of the method: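 Yeast carrying cln2 and rad14 alterations (cell cycle control and DNA damage repair) were exposed to compounds. Growth inhibition was measured against vehicle-treated controls.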

Question: Which growth inhibition does the source give for `CC(C)CC(C)OC(=O)Cc1ccccc1` (stereo not drawn) here?
Answer: -6.9% (inactive)

Question: With `CNC(=O)Oc1ccc(Br)cc1Br` as the compound, how does the growth inhibition read?
Answer: -3.55% (inactive)

Question: For `Fc1ccccc1N=C=S`, which growth inhibition is on record?
Answer: 18.1% (inactive)

Question: Which growth inhibition does the source give for `Cc1cc(C)c(C(=O)O)c(C)c1.[Hg]` here?
Answer: 99.5% (active)

Question: With `COc1ccccc1P(=S)(c1ccccc1)c1ccccc1` as the compound, how does the growth inhibition read?
Answer: 38% (inactive)

Question: Which growth inhibition does the source give for `CC1CN1C1=C(Br)C(=O)C(N2CC2C)=C(Br)C1=O` (stereo not drawn) here?
Answer: -3.05% (inactive)

Question: For `Nc1ccc2c(c1)[O][Sn]([c]1ccccc1)([c]1ccccc1)[O]C2=O`, which growth inhibition is on record?
Answer: 89.2% (active)

Question: With `CCOC(=O)CNCCC1(CC)C(=O)NC(=O)NC1=O` as the compound, how does the growth inhibition read?
Answer: -37.2% (inactive)

Question: For `[N-]=[N+]=CC(=O)c1ccc(Cl)cc1`, which growth inhibition is on record?
Answer: -16.5% (inactive)

Question: For `C[C@@H]1C[C@@H]2c3cccc4c3c(cn4CO)C[C@H]2N(C)C1`, which growth inhibition is on record?
Answer: 3.4% (inactive)

Question: Which growth inhibition does the source give for `O=[N+]([O-])c1ccc(O)c(C=NCCN=Cc2cc([N+](=O)[O-])ccc2O)c1.[Ni+2]` here?
Answer: -56.6% (inactive)

Question: Which growth inhibition does the source give for `CC(C)OP(=O)(OCCCO)C(Cl)Cl` (stereo not drawn) here?
Answer: 2.55% (inactive)

Question: With `C1CC[N-]CC1.CN(C)P(=O)(N(C)C)N(C)C.OO.OO.[O]=[Mo]` as the compound, how does the growth inhibition read?
Answer: 17.4% (inactive)

Question: With `CCC1(CC)C(=O)NC(=O)[N]([Sn]([CH3])([CH3])[N]2C(=O)NC(=O)C(CC)(CC)C2=O)C1=O` as the compound, how does the growth inhibition read?
Answer: -19.4% (inactive)

Question: For `Cl.[O-]c1cccc2cccnc12.[O-]c1cccc2cccnc12.[O-]c1cccc2cccnc12.[O-]c1cccc2cccnc12.[Ti+4]`, which growth inhibition is on record?
Answer: 91.3% (active)

Question: Which growth inhibition does the source give for `CC(Cc1ccc2c(c1)OCO2)NCC(O)c1ccc(O)c(O)c1` (stereo not drawn) here?
Answer: 5% (inactive)

Question: For `C[C@@]12CC/C(=N\OCC(=O)O)C=C1CC[C@H]1C2CC[C@]2(C)C1CC[C@H]2O` (stereo partly drawn), which growth inhibition is on record?
Answer: -15.8% (inactive)

Question: With `NC(N)=NN(N=O)C1CCCCC1` as the compound, how does the growth inhibition read?
Answer: -34.8% (inactive)

Question: With `S=C([SH2+])[SH2+].S=C([SH2+])[SH2+].[Pt+2].c1ccc(C[P+](c2ccccc2)(c2ccccc2)c2ccccc2)cc1` as the compound, how does the growth inhibition read?
Answer: -16.6% (inactive)

Question: Which growth inhibition does the source give for `O=C1OC[C@@H]2Cc3c([nH]c4ccccc34)[C@@H](c3cc(O)c(O)c(O)c3)N12` here?
Answer: 7.4% (inactive)

Question: With `COC(=O)CCSP(=S)(Oc1ccccc1)Oc1ccccc1` as the compound, how does the growth inhibition read?
Answer: 4.25% (inactive)

Question: With `CC(C)CCCC(C)C1CCC2C3CC=C4CC([Se][As](C)C)CCC4(C)C3CCC12C` (stereo not drawn) as the compound, how does the growth inhibition read?
Answer: 14.7% (inactive)

Question: Which growth inhibition does the source give for `Oc1ccccc1/C=N/C(O)C(Cl)(Cl)Cl` (stereo not drawn) here?
Answer: 41.3% (inactive)

Question: With `CCOC(=O)COc1cc(Cl)c(S(=O)(=O)F)cc1Cl` as the compound, how does the growth inhibition read?
Answer: 93.1% (active)

Question: For `CCCCC(CC)COP(OCC(CC)CCCC)OCC(CC)CCCC` (stereo not drawn), which growth inhibition is on record?
Answer: -37.5% (inactive)

Question: Which growth inhibition does the source give for `CCC(=O)[O-].CCC(=O)[O-].N.N.N.N.[Co+3].[O-][Cl+3]([O-])([O-])[O-]` here?
Answer: 17.9% (inactive)

Question: For `CCC1(CCNC(=O)CCl)C(=O)NC(=O)NC1=O`, which growth inhibition is on record?
Answer: -38.1% (inactive)

Question: Which growth inhibition does the source give for `COc1ccc(CC(C)=O)cc1OC` here?
Answer: 36% (inactive)

Question: With `CS(=O)(=O)C(Cl)Cl` as the compound, how does the growth inhibition read?
Answer: -2.45% (inactive)

Question: Which growth inhibition does the source give for `O=[N+]([O-])c1cc(Br)c(O)c(Br)c1` here?
Answer: -37.4% (inactive)

Question: With `O=S(=O)(F)c1cccc(Cl)c1C[P+](c1ccccc1)(c1ccccc1)c1ccccc1` as the compound, how does the growth inhibition read?
Answer: 12.7% (inactive)

Question: With `CC(C(=O)c1ccccc1)N(C)Cc1ccccc1` (stereo not drawn) as the compound, how does the growth inhibition read?
Answer: -36.7% (inactive)

Question: Which growth inhibition does the source give for `CN1C(=O)C(=CN(C)c2ccccc2)C(=O)N(C)C1=O` here?
Answer: 13.5% (inactive)

Question: Which growth inhibition does the source give for `NC1(C(=O)O)CCCC1` here?
Answer: -63.8% (inactive)

Question: With `Cc1nccc2c1[nH]c1ccccc12` as the compound, how does the growth inhibition read?
Answer: -5.65% (inactive)

Question: For `CC(C)(C)NCC(COc1ccc([N+](=O)[O-])cc1)OP(c1ccccc1)c1ccccc1` (stereo not drawn), which growth inhibition is on record?
Answer: 23.6% (inactive)

Question: For `O/N=C(/C(=N/O)c1ccccc1)c1ccccc1.O/N=C(/C(=N/O)c1ccccc1)c1ccccc1.[Ni]`, which growth inhibition is on record?
Answer: -21.8% (inactive)

Question: For `NC(N)=N/N=C1\C(=O)N(c2cccc([N+](=O)[O-])c2)C(=O)C1C(=O)Nc1cccc([N+](=O)[O-])c1` (stereo not drawn), which growth inhibition is on record?
Answer: -29.6% (inactive)

Question: For `CC(=O)CCNC1(c2ccccc2)CCCCC1`, which growth inhibition is on record?
Answer: -0.65% (inactive)

Test: NCI Yeast Anticancer Drug Screen. Data for the bub3 strain (AID 167)
Conditions: S. cerevisiae bub3 mutant strain, at 50.0 µM, active compounds read high
Summary of the method: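 Inhibition values come from growth of compound-treated mutant yeast normalised to vehicle-treated controls.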

Question: Which growth inhibition does the source give for `CC(C)CC(C)OC(=O)Cc1ccccc1` (stereo not drawn) here?
Answer: 7.8% (inactive)

Question: For `CNC(=O)Oc1ccc(Br)cc1Br`, which growth inhibition is on record?
Answer: 10.9% (inactive)

Question: With `Fc1ccccc1N=C=S` as the compound, how does the growth inhibition read?
Answer: 14.6% (inactive)

Question: With `Cc1cc(C)c(C(=O)O)c(C)c1.[Hg]` as the compound, how does the growth inhibition read?
Answer: 99.7% (active)

Question: Which growth inhibition does the source give for `COc1ccccc1P(=S)(c1ccccc1)c1ccccc1` here?
Answer: 27.2% (inactive)

Question: Which growth inhibition does the source give for `CC1CN1C1=C(Br)C(=O)C(N2CC2C)=C(Br)C1=O` (stereo not drawn) here?
Answer: 62% (inactive)

Question: For `Nc1ccc2c(c1)[O][Sn]([c]1ccccc1)([c]1ccccc1)[O]C2=O`, which growth inhibition is on record?
Answer: 88.1% (active)

Question: With `CCOC(=O)CNCCC1(CC)C(=O)NC(=O)NC1=O` as the compound, how does the growth inhibition read?
Answer: -0.6% (inactive)

Question: With `[N-]=[N+]=CC(=O)c1ccc(Cl)cc1` as the compound, how does the growth inhibition read?
Answer: 50.1% (inactive)

Question: For `C[C@@H]1C[C@@H]2c3cccc4c3c(cn4CO)C[C@H]2N(C)C1`, which growth inhibition is on record?
Answer: 0.55% (inactive)

Question: For `O=[N+]([O-])c1ccc(O)c(C=NCCN=Cc2cc([N+](=O)[O-])ccc2O)c1.[Ni+2]`, which growth inhibition is on record?
Answer: -3.8% (inactive)

Question: With `CC(C)OP(=O)(OCCCO)C(Cl)Cl` (stereo not drawn) as the compound, how does the growth inhibition read?
Answer: 3.75% (inactive)

Question: For `C1CC[N-]CC1.CN(C)P(=O)(N(C)C)N(C)C.OO.OO.[O]=[Mo]`, which growth inhibition is on record?
Answer: 11.9% (inactive)

Question: For `CCC1(CC)C(=O)NC(=O)[N]([Sn]([CH3])([CH3])[N]2C(=O)NC(=O)C(CC)(CC)C2=O)C1=O`, which growth inhibition is on record?
Answer: -1.3% (inactive)

Question: With `Cl.[O-]c1cccc2cccnc12.[O-]c1cccc2cccnc12.[O-]c1cccc2cccnc12.[O-]c1cccc2cccnc12.[Ti+4]` as the compound, how does the growth inhibition read?
Answer: 92% (active)

Question: Which growth inhibition does the source give for `CC(Cc1ccc2c(c1)OCO2)NCC(O)c1ccc(O)c(O)c1` (stereo not drawn) here?
Answer: 32.2% (inactive)

Question: Which growth inhibition does the source give for `C[C@@]12CC/C(=N\OCC(=O)O)C=C1CC[C@H]1C2CC[C@]2(C)C1CC[C@H]2O` (stereo partly drawn) here?
Answer: 2.75% (inactive)

Question: Which growth inhibition does the source give for `NC(N)=NN(N=O)C1CCCCC1` here?
Answer: -10.5% (inactive)

Question: With `S=C([SH2+])[SH2+].S=C([SH2+])[SH2+].[Pt+2].c1ccc(C[P+](c2ccccc2)(c2ccccc2)c2ccccc2)cc1` as the compound, how does the growth inhibition read?
Answer: 3.6% (inactive)

Question: Which growth inhibition does the source give for `O=C1OC[C@@H]2Cc3c([nH]c4ccccc34)[C@@H](c3cc(O)c(O)c(O)c3)N12` here?
Answer: 10.7% (inactive)

Question: Which growth inhibition does the source give for `COC(=O)CCSP(=S)(Oc1ccccc1)Oc1ccccc1` here?
Answer: 36.5% (inactive)

Question: With `CC(C)CCCC(C)C1CCC2C3CC=C4CC([Se][As](C)C)CCC4(C)C3CCC12C` (stereo not drawn) as the compound, how does the growth inhibition read?
Answer: 0.6% (inactive)

Question: With `Oc1ccccc1/C=N/C(O)C(Cl)(Cl)Cl` (stereo not drawn) as the compound, how does the growth inhibition read?
Answer: 48.1% (inactive)

Question: For `CCOC(=O)COc1cc(Cl)c(S(=O)(=O)F)cc1Cl`, which growth inhibition is on record?
Answer: 98.3% (active)

Question: Which growth inhibition does the source give for `CCCCC(CC)COP(OCC(CC)CCCC)OCC(CC)CCCC` (stereo not drawn) here?
Answer: -7.25% (inactive)

Question: For `CCC(=O)[O-].CCC(=O)[O-].N.N.N.N.[Co+3].[O-][Cl+3]([O-])([O-])[O-]`, which growth inhibition is on record?
Answer: 2.05% (inactive)

Question: For `CCC1(CCNC(=O)CCl)C(=O)NC(=O)NC1=O`, which growth inhibition is on record?
Answer: 4.55% (inactive)

Question: For `COc1ccc(CC(C)=O)cc1OC`, which growth inhibition is on record?
Answer: -24.1% (inactive)

Question: For `CS(=O)(=O)C(Cl)Cl`, which growth inhibition is on record?
Answer: 6.3% (inactive)

Question: For `O=[N+]([O-])c1cc(Br)c(O)c(Br)c1`, which growth inhibition is on record?
Answer: 6.75% (inactive)

Question: With `O=S(=O)(F)c1cccc(Cl)c1C[P+](c1ccccc1)(c1ccccc1)c1ccccc1` as the compound, how does the growth inhibition read?
Answer: 25.5% (inactive)

Question: Which growth inhibition does the source give for `CC(C(=O)c1ccccc1)N(C)Cc1ccccc1` (stereo not drawn) here?
Answer: 42.5% (inactive)

Question: With `CN1C(=O)C(=CN(C)c2ccccc2)C(=O)N(C)C1=O` as the compound, how does the growth inhibition read?
Answer: 4.4% (inactive)

Question: Which growth inhibition does the source give for `NC1(C(=O)O)CCCC1` here?
Answer: -1.5% (inactive)

Question: With `Cc1nccc2c1[nH]c1ccccc12` as the compound, how does the growth inhibition read?
Answer: 2.5% (inactive)

Question: For `CC(C)(C)NCC(COc1ccc([N+](=O)[O-])cc1)OP(c1ccccc1)c1ccccc1` (stereo not drawn), which growth inhibition is on record?
Answer: 14.8% (inactive)

Question: Which growth inhibition does the source give for `O/N=C(/C(=N/O)c1ccccc1)c1ccccc1.O/N=C(/C(=N/O)c1ccccc1)c1ccccc1.[Ni]` here?
Answer: 2.15% (inactive)

Question: Which growth inhibition does the source give for `NC(N)=N/N=C1\C(=O)N(c2cccc([N+](=O)[O-])c2)C(=O)C1C(=O)Nc1cccc([N+](=O)[O-])c1` (stereo not drawn) here?
Answer: 1.4% (inactive)

Question: With `CC(=O)CCNC1(c2ccccc2)CCCCC1` as the compound, how does the growth inhibition read?
Answer: -2.5% (inactive)
